In PubChem BioAssay AID489018 (Southern Research Specialized Biocontainment Screening …, 2010):
The whole screen tested about 2,300 compounds, of which about 350 (15%) were called active. No rule for the calls is given here. A selection follows. Measured potencies and affinities stand elsewhere.

Assay: HepG2 cell cytotoxicity, dose response, cytotoxicity control for non-replicating M. tuberculosis project (AID 489018);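 also: HepG2 human liver cells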
Details: series mostly up to 20 µM

| SMILES | outcome |
| --- | --- |
| COc1ccccc1-c1nnc(Sc2nc([N+](=O)[O-])nn2C)o1 | inactive |
| Cc1cc(C)c(C(=O)COC(=O)c2ccc([N+](=O)[O-])o2)cc1C | inactive |
| COc1ccc2cc(C(=O)C3CCCN(Cc4cccc(C)n4)C3)ccc2c1 (configuration not stated) | inactive |
| CCCCOc1ccc(NC(=O)CN2CCN(Cc3ccccc3)CC2)cc1 | inactive |
| CC(C)(C)c1ccccc1OCCOCCN1CCCCCC1 | inactive |
| CS/C(Nc1cc(Cl)ccc1Cl)=C(/C#N)C(=O)c1ccco1 | inactive |
| Cc1[nH]c2ccccc2c1C(=O)COC(=O)c1ccc([N+](=O)[O-])s1 | inactive |
| c1ccc(-c2n[nH]c(-c3ccccn3)n2)nc1 | inactive |
| c1ccc(Nc2nc(-c3ccccn3)cs2)cc1 | inactive |
| COC(=O)C(C)Oc1ccc2cc(-c3ccccc3)c(=O)oc2c1 (configuration not stated) | inactive |
| O=C(CCS(=O)(=O)Cc1ccccc1)Nc1ncc([N+](=O)[O-])s1 | inactive |
| O=S(=O)(c1ccc(OCC2CO2)cc1)c1ccc(OCC2CO2)cc1 (configuration not stated) | inactive |
| Cc1ccccc1C(=O)NN1CC(C(=O)OCc2ccc(Cl)c(Cl)c2)CC1=O (configuration not stated) | inactive |
| CCC(C)c1ccc(OCCn2ccnc2)cc1 (configuration not stated) | inactive |
| Cc1ccc2nc(C)c3c(c2c1)COC3 | inactive |
| Cc1[nH]n(-c2cccc(Cl)c2)c(=O)c1/C=N/n1c(C)nc2ccccc2c1=O | inactive |
| CC(C)(C)NCC1(CO)SC(N)=NC1=O (configuration not stated) | inactive |
| CCOC(=O)/C=C1\Nc2ccccc2OC1=O | inactive |
| COc1cc(NC(=O)C/C(C)=N/NC(=O)c2cccs2)c(OC)cc1Cl | inactive |
| O=C(Nc1nnc(-c2ccco2)o1)c1cccc2ccccc12 | inactive |
| COC(=O)c1cc(-c2ccc(OC)cc2)on1 | inactive |
| COc1ccc(/C=C/c2nc3ccccc3c(=O)o2)cc1 | inactive |
| CC(=O)c1ccc(OC(=O)c2ccc(-n3nc(C)cc3C)cc2)cc1 | inactive |
| Cn1nnc(NC(=O)COc2ccc(C3CCCCC3)cc2)n1 | inactive |

| SMILES | outcome |
| --- | --- |
| O=Cc1ccnc(-c2ccc(OC(=O)c3ccco3)cc2)n1 | inactive |
| Cc1ccc(N/N=C2\CS(=O)(=O)N(C)c3ccsc32)cc1 | inactive |
| O=C(N/N=C/c1ccc[nH]1)c1cccnc1 | inactive |
| COc1ccc(C(=O)N/N=C/c2cccc3cccnc23)cc1 | inactive |
| COc1cccc(NC(=O)c2ccc(C(=O)c3ccccc3)o2)c1 | inactive |
| O=C(N/N=C/c1ccccn1)c1cc([N+](=O)[O-])cc([N+](=O)[O-])c1 | inactive |
| O=C(N/N=C/c1ccccn1)c1cccc([N+](=O)[O-])c1 | inactive |
| O=C(N/N=C/c1ccc(Br)s1)c1cccnc1 | inactive |
| COc1cc(OC)cc(C(=O)NNC(=O)c2ccccn2)c1 | inactive |
| COc1ccc(OCC(=O)NNC(=O)c2ccccn2)cc1 | inactive |
| Cc1ccc2[nH]c(C)c(CCNC(=O)c3cc4cc([N+](=O)[O-])ccc4oc3=O)c2c1 | inactive |
| Cc1cccc(NCCC(=O)c2ccc([N+](=O)[O-])cc2)c1C | inactive |
| CC(C)c1ccc(C2=C(O)c3ccccc3C(=O)C2=O)cc1 | inactive |
| O=C(CC1CCCC1)OCn1nnc2ccccc2c1=O | inactive |
| O=C(c1cc([N+](=O)[O-])cc([N+](=O)[O-])c1)N(Cc1nnc(-c2ccccc2Cl)o1)C1CC1 | inactive |
| O=C1N/C(=N\c2ccccn2)SC1Cc1ccc(Cl)cc1 (configuration not stated) | inactive |
| COc1cc(/C=C/c2ccc3c([N+](=O)[O-])cccc3n2)ccc1OCC(=O)O | inactive |
| CCCOc1ccc(-c2nc(C#N)c(NCCCn3ccnc3)o2)cc1 | inactive |
| O=C(CCSc1nnc(-c2ccccc2)o1)N1CCOCC1 | inactive |
| Cc1onc(-c2ccccc2)c1C(=O)O/N=C(\N)c1ccc([N+](=O)[O-])o1 | inactive |
| O=C(COC(=O)c1ccc(Br)o1)NCCCc1ccccc1 | inactive |
| Oc1ccccc1Nc1nc(NCC2CCCO2)c2ccccc2n1 (configuration not stated) | inactive |
| O=C(c1ccc([N+](=O)[O-])s1)N1CCN(c2cccc(Cl)c2)CC1 | inactive |
| NC(N)=N/N=C/c1cn(-c2ccccc2)nc1-c1cccs1 | inactive |

| SMILES | outcome |
| --- | --- |
| Cc1ccc(-c2nn(-c3ccccc3)cc2/C=N/NC(=O)c2ccncc2)o1 | inactive |
| O=c1oc(-c2cccs2)nc2c1cnn2-c1ccccc1 | inactive |
| O=C(N/N=C/c1cccc2nccnc12)c1ccncc1 | inactive |
| CC(C)(C)Sc1ccc2nc3c(n2c1)CCCC3 | inactive |
| CCOC(=O)C(Nc1ccc2ccccc2c1)C(=O)OCC | inactive |
| CC1Cc2ccccc2N1C(=O)COC(=O)c1ccc(Cl)nc1 (configuration not stated) | inactive |
| CC(C)(C)OC(=O)N/N=C\c1ccc([N+](=O)[O-])s1 | inactive |
| O=C(CNC(=O)c1cccc(F)c1)N/N=C/c1ccc([N+](=O)[O-])s1 | inactive |
| Cc1ccc(C(=O)N/N=C/c2ccc([N+](=O)[O-])s2)cc1 | inactive |
| O=C(N/N=C/c1ccc([N+](=O)[O-])s1)c1cccc(Br)c1 | inactive |
| O=C(N/N=C/c1ccc([N+](=O)[O-])s1)c1ccccc1 | inactive |
| O=C(N/N=C/c1ccc([N+](=O)[O-])s1)c1ccncc1 | inactive |
| COC(=O)N/N=C/c1ccc([N+](=O)[O-])s1 | inactive |
| CCOC(=O)N/N=C\c1ccc([N+](=O)[O-])s1 | inactive |
| Oc1oc(-c2ccco2)nc1C=Nc1cccc(Cl)c1 | inactive |
| CCCCOC(=O)C1CCCC(C(=O)OCCCC)N1 (configuration not stated) | inactive |
| COC(=O)COc1ccc(S(=O)(=O)N2CCCCCC2)cc1 | inactive |
| O=C(CNC(=O)c1ccco1)OCc1ccc(C(=O)Oc2ccccc2)cc1 | inactive |
| Cn1c(-c2cccc([N+](=O)[O-])c2)cnc1NCc1cccc(F)c1 | inactive |
| Cc1ccc(C)c(-c2csc(NC(=O)c3cnccn3)n2)c1 | inactive |
| O=C(Nc1nnc(-c2ccccn2)o1)c1cccc(Cl)c1 | inactive |
| COCCOC(=O)c1c(C)oc2ccc(OC(=O)c3ccco3)cc12 | inactive |
| O=C(Nc1nnc(-c2ccc(Br)cc2)o1)C1=COCCO1 | inactive |
| O=C(c1ccc(-c2ccc([N+](=O)[O-])cc2)o1)N1CCCCCCC1 | inactive |

| SMILES | outcome |
| --- | --- |
| FC(F)(F)c1nnc2ccc(Cl)nn12 | inactive |
| COc1ccc2nc(/N=C(\N)NC(=O)C(C)(C)C)nc(C)c2c1 | inactive |
| COc1ccc(/C=N/Nc2cc(C)nc(-n3nc(C)cc3C)n2)cc1 | inactive |
| COc1cc(/C=N/Nc2cccc3cccnc23)cc(OC)c1O | inactive |
| Cc1cc(N/N=C/c2ccccc2O)c2ccccc2n1 | inactive |
| COc1ccc(Nc2ccccc2N)cc1 | inactive |
| Cc1nnc(N/N=C/c2ccc(Br)cc2)n1N | inactive |
| O=C(c1ccccc1)c1nc[nH]c1C(=O)Nc1ccccc1 | inactive |
| COC(=O)C(O)(c1ccc(NC(=S)NC(=O)c2ccccc2)cc1)C(F)(F)F (configuration not stated) | inactive |
| O=C(N=Nc1c(O)[nH]c2ccc(Br)cc12)c1ccccc1-n1cccc1 | inactive |
| O=C(Oc1ccccc1)c1ccc(NC(=O)c2ccco2)cc1 | inactive |
| O=C1NC(=O)C(=Cc2ccc(Oc3ccc([N+](=O)[O-])cc3)cc2)C(=O)N1 | inactive |
| c1ccc2sc(SCc3ccc(-c4nnco4)cc3)nc2c1 | inactive |
| CCCCNC(=O)Nc1nnc(-c2ccc(Cl)cc2)o1 | inactive |
| CC(NC(=O)c1cc([N+](=O)[O-])cc([N+](=O)[O-])c1)c1ccc(-n2ccnc2)cc1 (configuration not stated) | inactive |
| Cc1cccc(OCCN2CSC(=S)N(C)C2)c1 | inactive |
| COc1cc(CNC2CCCC2)cc(Cl)c1OCc1ccc(F)cc1 | inactive |
| Clc1ccc(OCCCNCc2ccccc2)c2ccccc12 | inactive |
| COC(=O)C1CC(=O)N(c2ccc(OCc3ccccc3Cl)cc2)C1 (configuration not stated) | inactive |
| COc1cc(CNCCc2ccccc2)cc(Br)c1OCC(=O)Nc1ccccc1C | inactive |
| Clc1ccc(Cl)c(OCCCCNCc2ccccc2)c1 | inactive |
| Clc1cccc(CNCCNCc2cccc(Cl)c2)c1 | inactive |
| N#C/C(N=Nc1ccccc1O)=N\Nc1ccccc1O | inactive |
| O=C(OCC#CCSc1nc2ccccc2o1)c1ccco1 | inactive |

| SMILES | outcome |
| --- | --- |
| O=C(CCNc1ccc(Cl)cc1)c1cccs1 | inactive |
| O=C(N/N=C/c1ccccn1)c1cccc(S(=O)(=O)Nc2ccccc2Cl)c1 | inactive |
| CC(=O)Nc1nc2ccccc2n1CCOc1ccccc1Cl | inactive |
| COc1cccc2cc(-c3nc4ccccc4o3)c(=O)oc12 | inactive |
| NC(=O)c1ccc(N=Cc2ccc([N+](=O)[O-])s2)cc1 | inactive |
| CCC(C)(C)c1ccc(OCC(=O)Nc2ccncc2)cc1 | inactive |
| Cc1nnc(N/N=C/c2ccc(-c3ccc(Br)cc3)o2)n1N | inactive |
| O=C(Nc1nnc(-c2ccc(Cl)cc2)o1)c1nc2ccccc2s1 | inactive |
| Cc1ccc2nc(CCc3nc4ccc(C)cc4[nH]3)[nH]c2c1 | inactive |
| O=C(CCNc1ccc(Cl)c(C(F)(F)F)c1)c1ccco1 | inactive |
| COc1cccc(-c2cc3nc4c(c(NCC(C)(C)CN(C)C)n3n2)CCCC4)c1 | inactive |
| CN(C)CCNc1c2c(c(C#N)c3nc4ccccc4n13)CCCC2 | inactive |
| CSc1ccc(CNc2ncc(-c3cccc([N+](=O)[O-])c3)n2C)cc1 | inactive |
| CCCCCCCC(=O)N/N=C(/C)c1c(O)cc(C)oc1=O | inactive |
| CCCCCCCC(=O)NNC(=O)c1ccc(F)cc1 | inactive |
| O=C(OCc1c(Cl)cccc1Cl)c1ccccn1 | inactive |
| COC(=O)COc1cccc(NC(=O)COc2ccccc2)c1 | inactive |
| O=C(N/N=C/C(Br)=C/c1ccccc1)c1ccncc1 | inactive |
| O=C(N/N=C/C(Br)=C/c1ccccc1)c1cnccn1 | inactive |
| COc1ccc(NC(=O)CCCN2C(=O)/C(=C\c3ccco3)SC2=S)cc1 | inactive |
| O=c1[nH]c(=O)n(Cc2ccccc2Cl)c(O)c1/C=C1/C=CC=N1 | inactive |
